Only a selection was taken, and hits are over-represented in it overall.
CD40 NFkB inh: CD40 pathway inhibition in BL2 cells | BL2 NF-kB luciferase reporter, CD40L-induced, 4 h | inhibition, % at 10 µM | actives 0.94% (n = 83,000) | AID 1053188;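 active = mean inhibition of at least 50% with a set share of replicates also reaching that level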;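 note: 0% = neutral control wells and 100% = IKK inhibitor VII at 50 µM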
* marks the source's active call; other numbers are inactive results; ! = repeats disagree; [ ] = remark or other dose.

SMILES	CD40 NFkB inh
CC(=O)c1ccc(N2CCN(C(=O)Cc3cccs3)CC2)cc1	-17.7
CC(=O)N1[C@H](C(=O)N[C@H](C)c2ccccc2)[C@@H](CO)[C@@H]2Cn3c(cccc3=O)[C@@H]21	1.4[25 µM]
O=C1c2cccc3cccc(c23)C(=O)N1Cc1cccnc1	4.1
Cc1cc(C(=O)N2CCC(C(=O)O)CC2)c(C)o1	0.4
CC(C)(C)C1CCC(=NOC(=O)c2ccc(F)cc2)CC1 (stereo not given)	0.4
CN(C)C(=O)c1ccc(NC(=O)COc2cccc3c2OC(C)(C)C3)cc1	6.3
CN1CCN(c2ccccc2NC(=O)c2ccc(-c3cccc([N+](=O)[O-])c3)o2)CC1	-10.7
CC(C)OP(=O)(OC(C)C)C(C)NC(=O)Cc1ccccc1 (stereo not given)	7.1
O=[N+]([O-])c1cccc(/C=C/c2ccccn2)c1	-58.0
Cc1ccccc1-c1ccc(C2[C@H]3CNC[C@@H]2N3S(=O)(=O)c2ccc(Cl)cc2)cc1 (stereo not given in full)	1.0
CCCC(=O)NC1=C(Cl)C(=O)c2ccccc2C1=O	106.8*
COCCn1c(C)c(C)c(S(=O)(=O)c2ccccc2)c1N	9.6
Oc1ccc(CN2CCCc3ccccc32)c2cccnc12	10.7
CC=Cc1cc2c(c(=O)o1)C(=O)C(O)C(C)O2 (stereo not given)	41.1*
C[C@H]1CN([C@@H](C)CO)C(=O)c2ccccc2-c2ccccc2CO[C@@H]1CN(C)Cc1ccccc1C(F)(F)F	66.3*[25 µM]
Cc1ccc(C)c([N+](=O)[O-])c1	11.8
C[C@H](CO)N1C[C@H](C)[C@H](CN(C)C(=O)Nc2cccc(C(F)(F)F)c2)OCc2ccccc2-c2c(n(C)c3ccccc23)C1=O	37.3[25 µM]
C/C=C/c1ccc([C@H]2[C@@H](CNC(=O)c3ccccc3)N(C(C)=O)[C@H]2CO)cc1	-8.8
C/C=C/c1ccc([C@H]2[C@@H](CO)N(Cc3ccccn3)[C@H]2CNC(=O)CC)cc1	-2.7[25 µM]
CC(C)(C)OC(=O)COc1cc(OCC(=O)OC(C)(C)C)c2c(=O)cc(-c3ccccc3)oc2c1	56.7*!
COc1ccc(-c2ccccc2[C@H]2[C@@H](CO)N(C(=O)C3CCOCC3)[C@H]2C#N)cc1	6.1[25 µM]
COc1ccccc1CN(C)C[C@@H]1OCc2ccccc2-c2ccccc2C(=O)N([C@H](C)CO)C[C@@H]1C	-3.1[25 µM]
O=C(C1CCOCC1)N1CC(=O)N2[C@@H](CO)[C@H](c3ccc(C#CC4CCCC4)cc3)[C@@H]2C1	-9.0
Cc1ccnc(Nc2nc3ccccc3o2)n1	67.8*
CCC1(O)CC2CN(CCc3c([nH]c4ccccc34)C(C(=O)OC)(c3cc4c(cc3OC)N(C)C3C(O)(C(=O)OC)C(C(=O)OC)C5(CC)C=CCN6CCC43C65)C2)C1 (stereo not given)	14.9[25 µM]
SMILES	CD40 NFkB inh
COc1cccc(-c2ccc(C3[C@@H]4CN(S(=O)(=O)c5ccccc5)C[C@H]3N4)cc2)c1 (stereo not given in full)	24.3
CCCn1c(NC(=O)c2cccc(S(=O)(=O)N3CCCC3)c2)nc2ccccc21	89.6*
O=C(NC1CCCC1)c1cc2nc(-c3ccccc3)cc(-c3ccccc3)n2n1	8.7
CC(C)(C)OC(=O)CC(S(=O)(=O)c1ccccc1)S(=O)(=O)c1ccccc1	66.8*
O=C(Nc1cccc2ncccc12)c1cccnc1	2.2
O=C(C[C@@H]1C[C@H]2c3cc(NC(=O)Cc4ccncc4)ccc3O[C@H]2[C@H](CO)O1)NCCN1CCCCC1	-1.9[25 µM]
O=C(O)CCCC1(C(=O)O)CCCC1	-4.4
Cc1ccc(S(=O)(=O)C=CS(=O)(=O)c2ccc(C)cc2)cc1	101.0*
CCCNC(=O)[C@@H]1[C@@H](CO)[C@@H]2Cn3c(ccc(-c4cccc(OC)c4)c3=O)[C@@H]2N1Cc1nccs1	-4.2[25 µM]
C[C@H](CO)N1C[C@H](C)[C@@H](CN(C)C(=O)Cc2ccccc2)OCc2ccccc2-c2ccccc2C1=O	-13.7[25 µM]
CN(C)c1ncnc(N(C)C)c1[N+](=O)[O-]	-0.9
O=C(c1ccc(F)cc1)N1[C@H](CO)[C@@H]2c3ccccc3NC[C@@H]21	-27.1[25 µM]
CCCNC(=O)N1[C@H](C#N)[C@H](c2ccc(C#Cc3cccc(F)c3)cc2)[C@H]1CO	76.5*[25 µM]
CCS(=O)(=O)N1Cc2ccccc2CC1C(=O)Nc1nc2ccccc2s1 (stereo not given)	61.4*
S=c1nc(-c2csc3c2CCCC3)[nH][nH]1	12.3
CCC(=O)N1C[C@H]2[C@@H](c3ccccc31)[C@H](CO)N2Cc1ccc(F)cc1	-7.4[25 µM]
CO[C@H](CN(C)S(=O)(=O)c1ccc(F)cc1)[C@@H](C)CN(C(=O)Nc1ccccc1F)[C@H](C)CO	-11.8
Cc1cccnc1Nc1ncnc(N)c1[N+](=O)[O-]	2.7
c1coc(-c2nnc(-c3ccc4c(c3)OCO4)o2)c1	-46.0
COc1ccc2cc(CN(C)C(=O)CN3C(=O)NC4(CCCC4)C3=O)ccc2c1	-2.5
COc1ccc(NC(=O)Nc2ccc3c(c2)CC(=O)N([C@H](C)CO)C[C@H](C)[C@@H](CN(C)C(=O)Nc2ccc4c(c2)OCO4)O3)cc1	-4.2
CC(S(=O)(=O)c1ccccc1)S(=O)(=O)c1ccccc1	6.0
NC1=C(Br)C(=O)c2ncccc2C1=O	70.1*
Fc1ccc(-c2nnc(Cc3nnc(-c4ccc(F)cc4)o3)o2)cc1	5.2
O=C(C[C@H]1C[C@H]2c3cc(NC(=O)Nc4ccc(F)cc4)ccc3O[C@H]2[C@@H](CO)O1)NC1CCCC1	-6.6
SMILES	CD40 NFkB inh
COc1ccc(S(=O)(=O)Nc2ccc3c(c2)C(=O)N([C@H](C)CO)C[C@H](C)[C@@H](CN(C)Cc2ccc(C(F)(F)F)cc2)OCCCC[C@@H](C)O3)cc1	52.5*[25 µM]
CCc1nc(N)c(C#N)c(-c2cccc3ccccc23)c1C	4.1
O=C(Nc1nccs1)c1cc2c(s1)CCCCC2	91.7*
C[C@H]1CN([C@@H](C)CO)C(=O)c2cccc(NC(=O)Nc3ccc(C(F)(F)F)cc3)c2O[C@H]1CN(C)S(=O)(=O)c1cn(C)cn1	-6.1[25 µM]
OC(CN1CCCCC1)c1ccc(Br)cc1 (stereo not given)	1.9
COc1ccc(OCC(=O)OCC(=O)N2C(C)CCCC2C)cc1 (stereo not given)	6.7
COc1ccccc1-c1cn(CC[C@@H]2CC[C@H](NC(=O)C3CCCC3)[C@H](CO)O2)nn1	-2.5
CCN(CC)S(=O)(=O)c1ccc(N2CCCC2)c(NC(=O)c2ccc(N3CCCC3=O)cc2)c1	-6.4
O=S(=O)(N/N=C/c1ccc(OC2CSC2)cc1)c1ccccc1	4.5
O=c1[nH]c(C(F)(F)F)nc2ccccc12	-8.3
C[C@H](CO)N1C[C@H](C)[C@H](CN(C)C(=O)Nc2ccccc2C(F)(F)F)OCc2ccccc2-c2c(n(C)c3ccccc23)C1=O	37.7[25 µM]

From PubChem BioAssay
